# Data as given in PubChem BioAssay (NCATS).
# Records with an inconclusive call do not appear. The source made the active and inactive calls. Unless noted, calls come from the whole dose curve; as a rule, active = well fitted inhibition curve with a large enough effect; inconclusive = small, poorly fitted or top-dose-only effect; inactive = flat fitted curve, though single readings scatter.
# Experiments:
# [1] = qHTS drug screen for cell cycle checkpoint inhibitors in PARPi-resistant BRCA-mutant ovarian cancer cell lines. (AID 1963452; calls by dose curve; note: potency is the fitted concentration of half-maximal effect); settings: PEO1/OlaR viability, CellTiter-Glo luminescence, 96 h; for Z-AUC: stronger effect = lower value
# Outline: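 PEO1, PEO4 and PEO1/OlaR ovarian cancer cells, 600 per well, exposed 96 h at 37C to a dilution series. Viability read by CellTiter-Glo luminescence, normalized to DMSO and empty wells; activity summarized as Z-AUC.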
# [2] = qHTS for identification of novel therapeutic agents for treatment of microphthalmiaassociated transcription factor (MiT) renal cell carcinoma (RCC) (AID 1963991; calls by dose curve; note: potency is the fitted concentration of half-maximal effect); settings: CellTiter-Glo, 48 h; for z-score: stronger effect = lower value
# Outline: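 Three TFE3-fusion RCC lines (UOK109, UOK124, UOK145), 500 cells/well in complete medium, were treated with MIPE 4.0 compounds for 48 hours at 37 C. Viability was by CellTiter-Glo luminescence, normalized to DMSO (100%) and empty wells (0%); curves fitted over 11 concentrations.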
# [3] = qHTS profiling for inhibitors of Plasmodium falciparum proliferation (AID 504749);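 note: 0% = DMSO vehicle and full inhibition = artemisinin control; nearly all actives have a fitted effect of over 60% in size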; settings: P. falciparum in erythrocytes, SYBR Green DNA, 72 h
# Outline: (§1)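 Three-day growth assay of blood-stage parasites in erythrocytes (0.3% parasitemia, 2.5% hematocrit) at 37 C, 5% CO2, quantified by SYBR Green DNA staining after overnight detergent lysis.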
# [4] = test system: 3D7; assay: as above; settings: P. falciparum in erythrocytes, SYBR Green DNA, 72 h; series mostly up to 28.7 µM
# Outline: as §1
# [5] = test system: 7G8; assay: as above; settings: P. falciparum in erythrocytes, SYBR Green DNA, 72 h; series mostly up to 28.7 µM
# Outline: as §1
# [6] = test system: AA1029; assay: as above; settings: P. falciparum in erythrocytes, SYBR Green DNA, 72 h; series mostly up to 28.7 µM
# Outline: as §1
# [7] = test system: AS120; assay: as above; settings: P. falciparum in erythrocytes, SYBR Green DNA, 72 h; series mostly up to 28.7 µM
# Outline: as §1
# [8] = test system: ATS189; assay: as above; settings: P. falciparum in erythrocytes, SYBR Green DNA, 72 h; series mostly up to 28.7 µM
# Outline: as §1
# [9] = test system: ATS95; assay: as above; settings: P. falciparum in erythrocytes, SYBR Green DNA, 72 h; series mostly up to 28.7 µM
# Outline: as §1
# [10] = test system: C2A; assay: as above; settings: P. falciparum in erythrocytes, SYBR Green DNA, 72 h; series mostly up to 28.7 µM
# Outline: as §1
# [11] = test system: CP185; assay: as above; settings: P. falciparum in erythrocytes, SYBR Green DNA, 72 h; series mostly up to 28.7 µM
# Outline: as §1
# [12] = test system: CP191; assay: as above; settings: P. falciparum in erythrocytes, SYBR Green DNA, 72 h; series mostly up to 28.7 µM
# Outline: as §1
# [13] = test system: CP192; assay: as above; settings: P. falciparum in erythrocytes, SYBR Green DNA, 72 h; series mostly up to 28.7 µM
# Outline: as §1
# [14] = test system: CP194; assay: as above; settings: P. falciparum in erythrocytes, SYBR Green DNA, 72 h; series mostly up to 28.7 µM
# Outline: as §1
# [15] = test system: CP201; assay: as above; settings: P. falciparum in erythrocytes, SYBR Green DNA, 72 h; series mostly up to 28.7 µM
# Outline: as §1
# [16] = test system: CP211; assay: as above; settings: P. falciparum in erythrocytes, SYBR Green DNA, 72 h; series mostly up to 28.7 µM
# Outline: as §1
# [17] = test system: CP215; assay: as above; settings: P. falciparum in erythrocytes, SYBR Green DNA, 72 h; series mostly up to 28.7 µM
# Outline: as §1
# [18] = test system: CP217; assay: as above; settings: P. falciparum in erythrocytes, SYBR Green DNA, 72 h; series mostly up to 28.7 µM
# Outline: as §1
# [19] = measured here: PEO1 parental Z-AUC
# [20] = TFE3-RCC UOK109 viability, measured here: UOK109 Z-AUC
# [21] = TFE3-RCC viability, measured here: UOK124 Z-AUC
# [22] = TFE3-RCC viability, measured here: UOK145 Z-AUC
# [23] = at 28.7 µM (top of the series), parasite line A
# [24] = at 28.7 µM (top of the series), parasite line B
structure (smiles),measurement,setting,value
O=c1c(O)c(-c2cc(O)c(O)c(O)c2)oc2cc(O)cc(O)c12,Z-AUC,[1],1.5 (inactive)
same,Z-AUC,[1]; [19],1.23
same,Z-AUC,[1]; measured here: PEO4 Z-AUC,1.17
same,z-score,[2]; [20],0.252
same,z-score,[2]; [21],0.375
same,z-score,[2]; [22],-0.367
Cc1nc(-c2ccc(OCC(C)C)c(C#N)c2)sc1C(=O)O,Z-AUC,[1],0.79 (inactive)
same,Z-AUC,[1]; [19],0.0163
same,Z-AUC,[1]; measured here: PEO4 Z-AUC,0.327
same,z-score,[2]; [20],1.16
same,z-score,[2]; [21],0.952
same,z-score,[2]; [22],0.581
CCN(CC)CCOc1ccc(Nc2ncc3cc(-c4c(Cl)cccc4Cl)c(=O)n(C)c3n2)cc1,Potency,[1],155 nM (active)
same,Z-AUC,[1]; [19],-1.55
same,Z-AUC,[1]; measured here: PEO4 Z-AUC,-1.25
same,Potency,"[2]; TFE3-RCC UOK109 viability, active = Z-AUC below -0.8 in all three lines",11.8 nM (active)
same,z-score,[2]; [20],-2.53
same,z-score,[2]; [21],-3.17
same,z-score,[2]; [22],-2.04
CC1Cc2ccccc2N1NC(=O)c1ccc(Cl)c(S(N)(=O)=O)c1 (centres undefined),Z-AUC,[1],-0.461 (inactive)
same,Z-AUC,[1]; [19],-0.0256
same,Z-AUC,[1]; measured here: PEO4 Z-AUC,0.0474
same,z-score,[2]; [20],0.928
same,z-score,[2]; [21],0.508
same,z-score,[2]; [22],0.493
O=C(O)CCNC(=O)c1ccc(N=Nc2ccc(O)c(C(=O)O)c2)cc1,Z-AUC,[1],-0.101 (inactive)
same,Z-AUC,[1]; [19],0.264
same,Z-AUC,[1]; measured here: PEO4 Z-AUC,0.361
same,z-score,[2]; [20],1.03
same,z-score,[2]; [21],0.51
same,z-score,[2]; [22],0.488
same,"activity, negative = inhibition",[3]; [23],4.07% (inactive)
same,"activity, negative = inhibition",[3]; [24],9.54% (inactive)
same,Potency,[4],inactive
same,Potency,[5],inactive
same,Potency,[6],inactive
same,Potency,[7],inactive
same,Potency,[8],inactive
same,Potency,[9],inactive
same,Potency,[10],inactive
same,Potency,[11],inactive
same,Potency,[12],inactive
same,Potency,[13],inactive
same,Potency,[14],inactive
same,Potency,[15],inactive
same,Potency,[16],inactive
same,Potency,[17],inactive
same,Potency,[18],inactive
C[Se]CCC(N)C(=O)O (centres undefined),Z-AUC,[1],0.282 (inactive)
same,Z-AUC,[1]; [19],1.03
same,Z-AUC,[1]; measured here: PEO4 Z-AUC,1.31
same,z-score,[2]; [20],1.47
same,z-score,[2]; [21],0.35
same,z-score,[2]; [22],0.0936
same,"activity, negative = inhibition",[3]; [23],6.19% (inactive)
same,"activity, negative = inhibition",[3]; [24],-13.4% (inactive)
same,Potency,[4],inactive
same,Potency,[5],inactive
same,Potency,[6],inactive
same,Potency,[7],inactive
same,Potency,[8],inactive
same,Potency,[9],inactive
same,Potency,[10],inactive
same,Potency,[11],inactive
same,Potency,[12],inactive
same,Potency,[13],inactive
same,Potency,[14],inactive
same,Potency,[15],inactive
same,Potency,[16],inactive
same,Potency,[18],inactive
CCOc1cc(CC(=O)N[C@@H](CC(C)C)c2ccccc2N2CCCCC2)ccc1C(=O)O,Z-AUC,[1],0.686 (inactive)
same,Z-AUC,[1]; [19],0.341
same,Z-AUC,[1]; measured here: PEO4 Z-AUC,0.628
same,z-score,[2]; [20],0.724
same,z-score,[2]; [21],0.688
same,z-score,[2]; [22],0.737
same,"activity, negative = inhibition","[3]; at 12.8 µM (top of the series), parasite line A",4.74% (inactive)
same,"activity, negative = inhibition","[3]; at 12.8 µM (top of the series), parasite line B",10.7% (inactive)
same,Potency,[4],inactive
same,Potency,[5],inactive
same,Potency,[6],inactive
same,Potency,[7],inactive
same,Potency,[8],inactive
same,Potency,[9],inactive
same,Potency,[10],inactive
same,Potency,[11],inactive
same,Potency,[12],inactive
same,Potency,[13],inactive
same,Potency,[14],inactive
same,Potency,[15],inactive
same,Potency,[16],inactive
same,Potency,[17],inactive
same,Potency,[18],inactive
Cc1ccc(C(=O)c2cc(O)c(O)c([N+](=O)[O-])c2)cc1,Z-AUC,[1],-0.393 (inactive)
same,Z-AUC,[1]; [19],-0.655
same,Z-AUC,[1]; measured here: PEO4 Z-AUC,-0.817
same,z-score,[2]; [20],0.222
same,z-score,[2]; [21],0.88
same,z-score,[2]; [22],0.533
